target: AP1S1; assay: pooled miR-30 sensor sort-seq; sequence = guide strand; conditions: shRNA

First: TCGCGCACCATCTTCTTCCGTT
Second: TCCAGCTCGCACACACTGCCAA
The sensor-assay potency score (higher = more potent) of the first is higher: -0.362 for the first, -0.956 for the second.

First: TTCTTCCGTTCCTTGTCCGAAG
Second: TTTGTCTAAGAGCTCCACGTAT
The sensor-assay potency score (higher = more potent) of the first is lower: -0.991 for the first, -0.832 for the second.

Sequence TTTCAGCACACTCTTCTTGGAG has a sensor-assay potency score (higher = more potent) of -0.813.

target: AP2B1; assay: as above; conditions: shRNA

Compared with TAGTTCCAGATTGTCAGTCTGC, TTCTGTAATTTTGTCTACCCGG is lower in sensor-assay potency score (higher = more potent): -0.496 for the first, -1.02 for the second.

Compared with TAATCTGAAACTGAAGTTCATT, TTTCTAGTAACTCATCTGCATT is lower in sensor-assay potency score (higher = more potent): -0.631 for the first, -1.34 for the second.

Going from TTAGTTCAAATATTTCTCCTTT to TTGTTTTTCACAGCCACCTGGA, the sensor-assay potency score (higher = more potent) falls from 0.546 to -0.558.

First: TTCATTAGGACTTTTACCGCTG
Second: TTGTTTTGCAACTTGCTGGAAA
The sensor-assay potency score (higher = more potent) of the first is higher: 0.615 for the first, -0.458 for the second.

Compared with TTTAGTTCAAATATTTCTCCTT, TAACAATTCTAGAAACTTCATT is lower in sensor-assay potency score (higher = more potent): 0.5 for the first, -0.559 for the second.

Compared with TTTCATTGTTGAGTTCAGCTTT, TAGAAGATCACCTTGAGAGGGG is lower in sensor-assay potency score (higher = more potent): 0.578 for the first, 0.529 for the second.

Compared with TTTCAGTTCTGCCAGAACCTGA, TATTGTAGTAGTCAGAATCCTT is higher in sensor-assay potency score (higher = more potent): -0.77 for the first, 0.0218 for the second.

Going from TTCATCGTGAAAACCCTCCAGG to TCATCCTTCAAGCACTTGCGGA, the sensor-assay potency score (higher = more potent) falls from -0.0807 to -1.05.

First: TAGAGAATCCAGAAATCCCTGA
Second: TCGAACAAAGTCAACATCCACC
The sensor-assay potency score (higher = more potent) of the first is higher: 0.164 for the first, -0.757 for the second.

First: TAAATGACATTCCTTAATCTGA
Second: TTGTTGTTTTGCAACTTGCTGG
The sensor-assay potency score (higher = more potent) of the first is lower: -0.695 for the first, -0.34 for the second.

Compared with TAGCATATTCTTTCAGTTCTGC, AAAGAGAGAACTAACATCCTTC is higher in sensor-assay potency score (higher = more potent): 0.583 for the first, 0.773 for the second.

Compared with AATAGTATAAACATTGTTGTTT, TTCAGATCAAGTAAGTTGCTGT is higher in sensor-assay potency score (higher = more potent): -0.183 for the first, 1.15 for the second.

target: AP3B1; assay: as above; conditions: shRNA

First: TAAACATATACCAACTTCTTGA
Second: TAAACCTTCAAGATCAGCCATC
The sensor-assay potency score (higher = more potent) of the first is higher: -0.605 for the first, -0.757 for the second.

Compared with TAGAAGTGAAACATCTTTGGTA, TTTGAATTGACATAGTTGCTAT is lower in sensor-assay potency score (higher = more potent): 0.763 for the first, -0.399 for the second.

Compared with TTTCTTTGAATTGACATAGTTG, TTCTTTATAACAACCACACTTT is higher in sensor-assay potency score (higher = more potent): -0.577 for the first, 0.0495 for the second.

Going from TACATTCGGAACAATAAGCTGC to TTCTTCAGCATATCGAACCAGG, the sensor-assay potency score (higher = more potent) falls from 0.383 to -0.815.

First: TACTTCTACATTTCGAACTGAT
Second: TAGATCTTCATTCTTCTTCAAA
The sensor-assay potency score (higher = more potent) of the first is higher: 0.236 for the first, -0.874 for the second.

For TTATGAATCAGATCTATTCTGT, the sensor-assay potency score (higher = more potent) was 0.754.

Reference: the OligoGym collection
